Legend:
Experiment in all cases: DAPPL (digital affinity profiling via proximity ligation, sequencing); 10 mM Tris-HCl pH 7.5, 50 mM NaCl, 1 mM DTT, 4% glycerol, room temperature, 30 min; GST-TFs on glutathione beads, 16-mer random dsDNA library, 0.1% formaldehyde crosslink after washing; high values mean tight binding
FLI1 = molecular target: T1, FLI1 (Homo sapiens, UniProt Q01543 1-452); conditions: protein: recombinant; tags: N-terminal GST; dsDNA, one strand shown
T1 sequence: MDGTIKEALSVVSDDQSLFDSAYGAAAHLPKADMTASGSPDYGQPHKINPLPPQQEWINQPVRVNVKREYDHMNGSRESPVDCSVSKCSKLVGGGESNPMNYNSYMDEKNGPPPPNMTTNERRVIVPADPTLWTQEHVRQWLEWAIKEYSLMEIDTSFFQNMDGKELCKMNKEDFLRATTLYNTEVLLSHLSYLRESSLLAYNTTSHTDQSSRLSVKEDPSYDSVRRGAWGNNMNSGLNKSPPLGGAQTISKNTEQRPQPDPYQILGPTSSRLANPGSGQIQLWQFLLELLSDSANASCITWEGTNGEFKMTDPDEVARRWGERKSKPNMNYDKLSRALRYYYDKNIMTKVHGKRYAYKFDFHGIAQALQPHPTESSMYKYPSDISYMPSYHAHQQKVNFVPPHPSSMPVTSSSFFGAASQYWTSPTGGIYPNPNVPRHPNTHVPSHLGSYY
Procedure, shortened: (§1)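 Human transcription factors fused to GST were expressed in yeast, captured on glutathione beads, given DNA barcodes and pooled with a GST-only negative control. Pools were incubated with 200 nmole of a 16-mer random double-stranded DNA library in Tris/NaCl/DTT/glycerol buffer at room temperature for 30 min. They were then washed, crosslinked with 0.1% formaldehyde, proximity-ligated (BsaI/T4 ligase, 1 h, 37 °C), PCR-amplified and sequenced on an Illumina NextSeq500. Binding signal is each 6-mer's read frequency for a factor divided by its frequency for the GST control.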

ELK1 = molecular target: T2, ELK1 (Homo sapiens, UniProt P19419 1-428); conditions: protein: recombinant; tags: N-terminal GST; dsDNA, one strand shown
T2 sequence: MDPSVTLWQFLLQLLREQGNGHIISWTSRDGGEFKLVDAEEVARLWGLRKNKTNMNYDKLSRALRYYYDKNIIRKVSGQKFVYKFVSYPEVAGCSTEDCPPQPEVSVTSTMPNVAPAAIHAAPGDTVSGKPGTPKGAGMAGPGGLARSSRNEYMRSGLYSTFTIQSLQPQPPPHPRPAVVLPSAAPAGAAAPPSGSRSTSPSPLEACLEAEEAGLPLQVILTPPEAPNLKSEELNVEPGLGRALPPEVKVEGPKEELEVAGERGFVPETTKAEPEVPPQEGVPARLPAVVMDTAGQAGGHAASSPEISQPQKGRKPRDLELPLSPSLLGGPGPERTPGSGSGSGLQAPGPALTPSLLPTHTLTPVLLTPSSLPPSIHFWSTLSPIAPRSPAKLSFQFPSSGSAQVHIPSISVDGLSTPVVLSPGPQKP
Procedure, shortened: as §1

GABPA = molecular target: T3, GABPA (Homo sapiens, UniProt Q06546 1-454); conditions: protein: recombinant; tags: N-terminal GST; dsDNA, one strand shown
T3 sequence: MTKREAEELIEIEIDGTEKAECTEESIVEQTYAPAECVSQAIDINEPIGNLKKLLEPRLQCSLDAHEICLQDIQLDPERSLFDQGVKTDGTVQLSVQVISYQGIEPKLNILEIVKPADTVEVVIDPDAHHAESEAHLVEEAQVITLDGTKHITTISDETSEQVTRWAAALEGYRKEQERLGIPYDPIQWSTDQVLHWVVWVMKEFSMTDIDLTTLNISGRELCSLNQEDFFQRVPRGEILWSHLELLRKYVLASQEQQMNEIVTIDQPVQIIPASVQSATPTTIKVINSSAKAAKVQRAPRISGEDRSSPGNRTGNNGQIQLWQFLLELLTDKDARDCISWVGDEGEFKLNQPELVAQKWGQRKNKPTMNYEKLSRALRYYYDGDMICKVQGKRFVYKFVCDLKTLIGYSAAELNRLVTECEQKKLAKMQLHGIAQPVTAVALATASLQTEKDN
Procedure, shortened: as §1

ERG = molecular target: T4, ERG (Homo sapiens, UniProt P11308 1-479); conditions: protein: recombinant; tags: N-terminal GST; dsDNA, one strand shown
T4 sequence: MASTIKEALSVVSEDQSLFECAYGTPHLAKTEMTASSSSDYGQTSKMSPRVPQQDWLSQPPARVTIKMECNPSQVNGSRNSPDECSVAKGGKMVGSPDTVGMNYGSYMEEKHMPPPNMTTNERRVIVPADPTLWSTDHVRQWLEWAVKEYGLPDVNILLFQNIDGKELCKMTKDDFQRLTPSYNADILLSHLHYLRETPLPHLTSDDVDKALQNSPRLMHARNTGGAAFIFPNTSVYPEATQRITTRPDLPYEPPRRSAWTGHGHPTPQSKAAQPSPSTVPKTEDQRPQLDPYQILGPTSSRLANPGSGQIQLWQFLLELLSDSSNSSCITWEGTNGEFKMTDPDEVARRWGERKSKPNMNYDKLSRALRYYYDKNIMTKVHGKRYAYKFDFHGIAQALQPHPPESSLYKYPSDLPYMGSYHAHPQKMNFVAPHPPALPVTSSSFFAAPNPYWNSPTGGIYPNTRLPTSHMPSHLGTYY
Procedure, shortened: as §1

ELF1 = ELF1 (Homo sapiens, UniProt P32519 1-619); conditions: protein: recombinant; tags: N-terminal GST; dsDNA, one strand shown
Procedure, shortened: as §1

EHF = molecular target: T5, EHF (Homo sapiens, UniProt Q9NZC4 1-300); conditions: protein: recombinant; tags: N-terminal GST; dsDNA, one strand shown
T5 sequence: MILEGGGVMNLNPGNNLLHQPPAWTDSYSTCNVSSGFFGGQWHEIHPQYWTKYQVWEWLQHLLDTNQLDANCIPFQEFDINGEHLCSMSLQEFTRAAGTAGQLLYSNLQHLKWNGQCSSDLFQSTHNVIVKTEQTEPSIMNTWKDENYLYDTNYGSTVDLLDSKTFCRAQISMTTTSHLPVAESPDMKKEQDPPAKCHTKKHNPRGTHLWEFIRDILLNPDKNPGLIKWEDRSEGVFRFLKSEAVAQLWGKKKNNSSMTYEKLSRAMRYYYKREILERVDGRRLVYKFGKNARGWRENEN
Procedure, shortened: as §1

SPI1 = SPI1 (Homo sapiens, UniProt P17947 1-270); conditions: protein: recombinant; tags: N-terminal GST; dsDNA, one strand shown
Procedure, shortened: as §1

SPIB = SPIB (Homo sapiens, UniProt Q01892 1-262); conditions: protein: recombinant; tags: N-terminal GST; dsDNA, one strand shown
Procedure, shortened: as §1

ELK3 = molecular target: T6, ELK3 (Homo sapiens, UniProt P41970 1-407); conditions: protein: recombinant; tags: N-terminal GST; dsDNA, one strand shown
T6 sequence: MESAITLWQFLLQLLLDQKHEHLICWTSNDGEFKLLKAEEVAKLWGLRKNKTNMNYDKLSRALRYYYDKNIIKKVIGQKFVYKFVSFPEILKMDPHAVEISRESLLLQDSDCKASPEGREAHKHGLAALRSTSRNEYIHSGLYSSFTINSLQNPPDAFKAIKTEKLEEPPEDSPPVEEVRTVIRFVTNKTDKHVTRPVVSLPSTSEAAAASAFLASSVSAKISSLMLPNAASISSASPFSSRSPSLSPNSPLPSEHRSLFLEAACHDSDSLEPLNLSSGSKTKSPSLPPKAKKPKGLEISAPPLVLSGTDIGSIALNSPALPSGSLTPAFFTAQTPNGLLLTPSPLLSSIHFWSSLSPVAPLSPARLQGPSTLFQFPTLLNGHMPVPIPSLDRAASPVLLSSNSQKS
Procedure, shortened: as §1

FEV = molecular target: T7, FEV (Homo sapiens, UniProt Q99581 1-238); conditions: protein: recombinant; tags: N-terminal GST; dsDNA, one strand shown
T7 sequence: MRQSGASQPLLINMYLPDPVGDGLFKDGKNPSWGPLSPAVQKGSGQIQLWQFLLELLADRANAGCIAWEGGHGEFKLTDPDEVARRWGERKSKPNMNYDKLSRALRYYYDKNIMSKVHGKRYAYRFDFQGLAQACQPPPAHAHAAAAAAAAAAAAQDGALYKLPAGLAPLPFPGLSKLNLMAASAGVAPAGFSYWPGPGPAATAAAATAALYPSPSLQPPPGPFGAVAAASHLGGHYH
Procedure, shortened: as §1

ETV5 = ETV5 (Homo sapiens, UniProt P41161 1-510); conditions: protein: recombinant; tags: N-terminal GST; dsDNA, one strand shown
Procedure, shortened: as §1

HSF1 = HSF1 (Homo sapiens, UniProt Q00613 1-529); conditions: protein: recombinant; tags: N-terminal GST; chain copies: 3; dsDNA, one strand shown
Procedure, shortened: as §1

SPIC = molecular target: T8, SPIC (Homo sapiens, UniProt Q8N5J4 1-248); conditions: protein: recombinant; tags: N-terminal GST; dsDNA, one strand shown
T8 sequence: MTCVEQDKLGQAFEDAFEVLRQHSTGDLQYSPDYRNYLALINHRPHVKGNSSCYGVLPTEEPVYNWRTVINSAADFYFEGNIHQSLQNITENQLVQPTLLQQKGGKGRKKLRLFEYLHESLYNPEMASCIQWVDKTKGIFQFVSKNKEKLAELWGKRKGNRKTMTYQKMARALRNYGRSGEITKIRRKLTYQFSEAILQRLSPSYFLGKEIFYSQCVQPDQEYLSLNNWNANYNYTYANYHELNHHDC
Procedure, shortened: as §1

ELF4 = ELF4 (Homo sapiens, UniProt Q99607 1-663); conditions: protein: recombinant; tags: N-terminal GST; dsDNA, one strand shown
Procedure, shortened: as §1

ELK4 = molecular target: T9, ELK4 (Homo sapiens, UniProt P28324-2 1-405); conditions: protein: recombinant; tags: N-terminal GST; dsDNA, one strand shown
T9 sequence: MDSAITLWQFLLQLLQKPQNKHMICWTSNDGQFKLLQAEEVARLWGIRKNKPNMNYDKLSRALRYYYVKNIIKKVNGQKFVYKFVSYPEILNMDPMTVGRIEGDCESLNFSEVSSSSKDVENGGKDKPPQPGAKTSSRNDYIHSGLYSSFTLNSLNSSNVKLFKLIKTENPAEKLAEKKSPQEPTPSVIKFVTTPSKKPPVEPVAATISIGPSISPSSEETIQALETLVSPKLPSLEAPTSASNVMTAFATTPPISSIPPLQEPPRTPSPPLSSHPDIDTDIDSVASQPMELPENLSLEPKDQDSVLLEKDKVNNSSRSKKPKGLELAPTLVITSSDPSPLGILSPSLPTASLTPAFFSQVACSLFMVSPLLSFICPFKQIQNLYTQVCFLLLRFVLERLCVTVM
Procedure, shortened: as §1

ETV2 = molecular target: T10, ETV2 (Homo sapiens, UniProt O00321 1-342); conditions: protein: recombinant; tags: N-terminal GST; dsDNA, one strand shown
T10 sequence: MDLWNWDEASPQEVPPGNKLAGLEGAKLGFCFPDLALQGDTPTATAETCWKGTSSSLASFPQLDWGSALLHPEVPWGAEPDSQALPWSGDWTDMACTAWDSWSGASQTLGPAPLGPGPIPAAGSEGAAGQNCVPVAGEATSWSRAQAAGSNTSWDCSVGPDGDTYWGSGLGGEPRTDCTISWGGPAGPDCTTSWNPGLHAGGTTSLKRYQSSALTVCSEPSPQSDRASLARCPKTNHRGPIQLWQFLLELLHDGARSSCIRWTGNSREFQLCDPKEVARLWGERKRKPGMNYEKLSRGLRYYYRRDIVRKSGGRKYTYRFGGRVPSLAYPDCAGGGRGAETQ
Procedure, shortened: as §1

ELF3 = molecular target: T11, ELF3 (Homo sapiens, UniProt P78545 1-371); conditions: protein: recombinant; tags: N-terminal GST; dsDNA, one strand shown
T11 sequence: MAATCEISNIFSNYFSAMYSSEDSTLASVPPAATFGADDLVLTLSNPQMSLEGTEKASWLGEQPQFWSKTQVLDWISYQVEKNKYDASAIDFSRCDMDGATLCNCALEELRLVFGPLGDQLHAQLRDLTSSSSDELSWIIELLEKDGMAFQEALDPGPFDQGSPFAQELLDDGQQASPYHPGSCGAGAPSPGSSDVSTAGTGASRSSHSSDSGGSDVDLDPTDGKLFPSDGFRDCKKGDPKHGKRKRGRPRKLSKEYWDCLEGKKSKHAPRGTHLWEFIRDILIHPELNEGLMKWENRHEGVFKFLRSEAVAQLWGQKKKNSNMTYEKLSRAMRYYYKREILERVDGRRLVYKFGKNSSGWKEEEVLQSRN
Procedure, shortened: as §1

CRX = CRX (Homo sapiens, UniProt O43186 1-299); conditions: protein: recombinant; tags: N-terminal GST; dsDNA, one strand shown
Procedure, shortened: as §1

ETV1 = ETV1 (Homo sapiens, UniProt P50549 1-477); conditions: protein: recombinant; tags: N-terminal GST; dsDNA, one strand shown
Procedure, shortened: as §1

Sequence of SPIB (Q01892 whole entry): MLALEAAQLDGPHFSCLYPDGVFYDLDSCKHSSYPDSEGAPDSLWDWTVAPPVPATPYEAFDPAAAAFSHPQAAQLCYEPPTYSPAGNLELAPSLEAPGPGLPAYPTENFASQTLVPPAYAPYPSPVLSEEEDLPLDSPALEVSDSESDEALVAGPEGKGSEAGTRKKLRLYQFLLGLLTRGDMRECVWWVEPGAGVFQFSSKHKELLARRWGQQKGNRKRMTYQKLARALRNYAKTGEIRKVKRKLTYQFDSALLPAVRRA
Sequence of CRX (O43186 whole entry): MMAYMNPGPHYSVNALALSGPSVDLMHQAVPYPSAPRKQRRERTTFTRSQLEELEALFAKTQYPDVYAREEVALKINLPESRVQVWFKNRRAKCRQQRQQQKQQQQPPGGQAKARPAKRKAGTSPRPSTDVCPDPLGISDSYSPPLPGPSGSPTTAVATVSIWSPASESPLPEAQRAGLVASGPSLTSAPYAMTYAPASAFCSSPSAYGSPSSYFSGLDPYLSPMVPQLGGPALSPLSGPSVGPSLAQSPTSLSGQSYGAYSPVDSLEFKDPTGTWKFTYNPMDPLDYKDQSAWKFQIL
Sequence of HSF1 (Q00613 whole entry): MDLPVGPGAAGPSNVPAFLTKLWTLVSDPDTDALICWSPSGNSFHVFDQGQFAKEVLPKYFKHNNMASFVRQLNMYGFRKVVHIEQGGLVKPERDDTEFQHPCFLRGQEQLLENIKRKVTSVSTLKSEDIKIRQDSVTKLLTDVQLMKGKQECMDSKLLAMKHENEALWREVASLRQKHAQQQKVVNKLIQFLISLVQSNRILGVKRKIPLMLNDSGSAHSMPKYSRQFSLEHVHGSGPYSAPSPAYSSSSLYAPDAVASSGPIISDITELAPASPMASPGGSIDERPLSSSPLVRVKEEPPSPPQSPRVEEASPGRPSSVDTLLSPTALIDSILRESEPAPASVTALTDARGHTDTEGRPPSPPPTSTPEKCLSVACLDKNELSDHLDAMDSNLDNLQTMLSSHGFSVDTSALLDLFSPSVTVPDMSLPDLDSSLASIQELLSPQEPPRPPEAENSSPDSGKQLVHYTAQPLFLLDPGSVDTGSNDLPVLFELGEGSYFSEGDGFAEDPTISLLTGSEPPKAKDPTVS
Sequence of ETV1 (P50549 whole entry): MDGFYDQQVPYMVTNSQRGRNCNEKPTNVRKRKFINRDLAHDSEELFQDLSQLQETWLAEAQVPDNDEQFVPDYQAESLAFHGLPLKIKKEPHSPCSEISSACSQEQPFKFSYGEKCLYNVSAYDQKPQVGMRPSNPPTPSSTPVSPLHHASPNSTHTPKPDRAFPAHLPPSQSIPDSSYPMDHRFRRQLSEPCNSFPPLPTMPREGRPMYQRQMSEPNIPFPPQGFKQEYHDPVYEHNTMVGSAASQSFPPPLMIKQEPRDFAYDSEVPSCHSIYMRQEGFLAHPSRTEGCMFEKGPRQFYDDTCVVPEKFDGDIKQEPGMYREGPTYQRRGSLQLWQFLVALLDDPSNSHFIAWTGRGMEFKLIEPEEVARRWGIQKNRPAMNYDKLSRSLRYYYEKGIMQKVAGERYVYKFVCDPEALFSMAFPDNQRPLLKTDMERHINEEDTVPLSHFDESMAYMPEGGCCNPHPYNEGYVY
Sequence of ETV5 (P41161 whole entry): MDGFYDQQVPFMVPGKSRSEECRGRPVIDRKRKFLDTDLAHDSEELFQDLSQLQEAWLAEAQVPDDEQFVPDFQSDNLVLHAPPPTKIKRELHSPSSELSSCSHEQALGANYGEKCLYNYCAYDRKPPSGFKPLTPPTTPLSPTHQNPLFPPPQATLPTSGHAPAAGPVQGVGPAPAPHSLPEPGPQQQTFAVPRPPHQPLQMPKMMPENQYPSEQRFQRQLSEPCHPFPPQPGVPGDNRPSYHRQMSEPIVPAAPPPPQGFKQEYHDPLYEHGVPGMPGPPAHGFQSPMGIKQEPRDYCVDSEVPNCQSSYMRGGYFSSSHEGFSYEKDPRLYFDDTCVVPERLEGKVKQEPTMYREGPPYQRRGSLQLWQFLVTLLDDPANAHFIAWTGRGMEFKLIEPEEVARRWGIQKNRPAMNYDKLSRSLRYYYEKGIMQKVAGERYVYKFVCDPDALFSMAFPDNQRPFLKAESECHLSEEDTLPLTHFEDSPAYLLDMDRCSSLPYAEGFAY
Sequence of ELF4 (Q99607 whole entry): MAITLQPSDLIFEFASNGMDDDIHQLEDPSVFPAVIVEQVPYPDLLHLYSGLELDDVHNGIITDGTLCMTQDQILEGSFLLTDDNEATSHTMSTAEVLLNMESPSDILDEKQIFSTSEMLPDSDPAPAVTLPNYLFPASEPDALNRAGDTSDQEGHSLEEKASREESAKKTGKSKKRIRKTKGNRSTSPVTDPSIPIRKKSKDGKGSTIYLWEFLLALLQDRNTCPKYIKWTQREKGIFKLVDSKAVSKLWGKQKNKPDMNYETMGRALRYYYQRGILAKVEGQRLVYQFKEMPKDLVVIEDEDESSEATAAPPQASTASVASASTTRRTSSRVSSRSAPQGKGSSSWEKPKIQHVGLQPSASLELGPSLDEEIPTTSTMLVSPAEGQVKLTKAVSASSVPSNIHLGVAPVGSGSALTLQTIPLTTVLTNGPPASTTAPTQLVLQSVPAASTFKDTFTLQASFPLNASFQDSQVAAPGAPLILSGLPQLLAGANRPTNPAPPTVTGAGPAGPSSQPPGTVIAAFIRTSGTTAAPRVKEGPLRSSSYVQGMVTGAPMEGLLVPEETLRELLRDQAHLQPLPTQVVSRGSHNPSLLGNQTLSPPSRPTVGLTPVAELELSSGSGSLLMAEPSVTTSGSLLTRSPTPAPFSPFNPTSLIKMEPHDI
Sequence of ELF1 (P32519 whole entry): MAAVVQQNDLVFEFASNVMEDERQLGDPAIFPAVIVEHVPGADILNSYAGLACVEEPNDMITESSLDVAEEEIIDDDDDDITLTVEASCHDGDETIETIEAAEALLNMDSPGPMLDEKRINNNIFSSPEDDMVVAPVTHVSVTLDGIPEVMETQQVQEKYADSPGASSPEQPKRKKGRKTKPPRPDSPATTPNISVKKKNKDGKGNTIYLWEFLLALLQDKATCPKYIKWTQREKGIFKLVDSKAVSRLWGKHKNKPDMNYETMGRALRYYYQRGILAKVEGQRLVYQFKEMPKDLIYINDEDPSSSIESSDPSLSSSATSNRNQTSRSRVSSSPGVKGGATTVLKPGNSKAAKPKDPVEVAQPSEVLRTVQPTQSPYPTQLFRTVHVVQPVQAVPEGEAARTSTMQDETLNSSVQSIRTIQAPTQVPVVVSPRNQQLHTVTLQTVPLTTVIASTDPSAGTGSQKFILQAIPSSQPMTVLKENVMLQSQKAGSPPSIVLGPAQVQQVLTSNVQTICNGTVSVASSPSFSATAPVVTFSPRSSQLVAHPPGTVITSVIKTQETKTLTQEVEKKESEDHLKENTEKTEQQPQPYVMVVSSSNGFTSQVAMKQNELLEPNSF

Q: Which results are given for CGTATT?
A: binding signal (FLI1): 1.24 fold enrichment (6-mer frequency, TF over GST control); binding signal (ELK1): 1.18 fold enrichment (6-mer frequency, TF over GST control); binding signal (GABPA): 1.12 fold enrichment (6-mer frequency, TF over GST control); binding signal (ERG): 1.15 fold enrichment (6-mer frequency, TF over GST control); binding signal (ELF1): 1.11 fold enrichment (6-mer frequency, TF over GST control); binding signal (EHF): 1.12 fold enrichment (6-mer frequency, TF over GST control); binding signal (SPI1): 1.17 fold enrichment (6-mer frequency, TF over GST control); binding signal (SPIB): 1.24 fold enrichment (6-mer frequency, TF over GST control); binding signal (ELK3): 1.38 fold enrichment (6-mer frequency, TF over GST control); binding signal (FEV): 1.07 fold enrichment (6-mer frequency, TF over GST control); binding signal (ETV5): 1.2 fold enrichment (6-mer frequency, TF over GST control); binding signal (HSF1): 1.21 fold enrichment (6-mer frequency, TF over GST control); binding signal (SPIC): 1.22 fold enrichment (6-mer frequency, TF over GST control); binding signal (ELF4): 1.16 fold enrichment (6-mer frequency, TF over GST control); binding signal (ELK4): 1.18 fold enrichment (6-mer frequency, TF over GST control); binding signal (ETV2): 1.38 fold enrichment (6-mer frequency, TF over GST control); binding signal (ELF3): 1.04 fold enrichment (6-mer frequency, TF over GST control); binding signal (CRX): 1.46 fold enrichment (6-mer frequency, TF over GST control); binding signal (ETV1): 1.22 fold enrichment (6-mer frequency, TF over GST control)

From paper PMC7862700, “An all-to-all approach to the identification of sequence-specific readers for epigenetic DNA modifications on cytosine”
